Hits are enriched below; roughly 5.7% of the tested compounds scored in any of these assays.
JMJD2A Tudor inh: inhibitors of human JMJD2A Tudor domain. AlphaScreen JMJD2A-Tudor / H3K4me3 peptide binding. Potency, µM (series often up to 114 µM), for inactives: at the top dose activity change, negative = inhibition, actives largely listed as inhibitors. 390,000 tested, 4.4% active. O75164. AID 504339; also: potency is read from the fitted curve at half-maximal effect; % is scaled to controls: 0 for no effect and ±100 for the full control effect; nearly all actives have a fitted effect of over 50% in size
Target sequence (O75164 whole entry, looked up, the tested form may be a part): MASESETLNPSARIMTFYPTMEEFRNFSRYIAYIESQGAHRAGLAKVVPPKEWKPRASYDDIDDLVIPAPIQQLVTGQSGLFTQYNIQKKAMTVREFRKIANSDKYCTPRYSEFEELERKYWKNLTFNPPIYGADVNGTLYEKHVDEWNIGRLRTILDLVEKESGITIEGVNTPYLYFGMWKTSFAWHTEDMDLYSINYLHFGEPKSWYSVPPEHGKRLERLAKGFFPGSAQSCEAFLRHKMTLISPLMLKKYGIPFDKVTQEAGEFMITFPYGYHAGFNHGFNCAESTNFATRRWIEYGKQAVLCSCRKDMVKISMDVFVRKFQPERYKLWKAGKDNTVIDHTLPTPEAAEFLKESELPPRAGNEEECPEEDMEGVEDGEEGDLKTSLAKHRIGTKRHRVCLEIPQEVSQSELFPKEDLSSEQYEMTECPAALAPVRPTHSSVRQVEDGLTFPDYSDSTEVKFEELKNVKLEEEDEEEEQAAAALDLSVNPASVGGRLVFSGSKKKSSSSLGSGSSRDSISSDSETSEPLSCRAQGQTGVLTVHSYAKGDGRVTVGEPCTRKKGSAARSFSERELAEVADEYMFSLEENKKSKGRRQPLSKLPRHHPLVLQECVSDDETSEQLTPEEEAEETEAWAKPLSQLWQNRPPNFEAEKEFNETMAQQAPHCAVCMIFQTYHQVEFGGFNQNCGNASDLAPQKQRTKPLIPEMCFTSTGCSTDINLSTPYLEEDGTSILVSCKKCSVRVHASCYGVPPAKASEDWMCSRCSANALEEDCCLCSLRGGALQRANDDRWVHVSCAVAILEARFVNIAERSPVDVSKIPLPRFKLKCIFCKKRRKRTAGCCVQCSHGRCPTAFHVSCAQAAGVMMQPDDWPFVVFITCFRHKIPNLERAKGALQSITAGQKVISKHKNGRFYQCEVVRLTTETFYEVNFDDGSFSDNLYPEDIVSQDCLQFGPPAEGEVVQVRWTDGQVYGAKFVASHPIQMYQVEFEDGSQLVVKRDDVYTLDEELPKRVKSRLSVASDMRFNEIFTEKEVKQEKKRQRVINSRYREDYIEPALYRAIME
PI5P4K alpha inh: inhibitors of human PI5P4K alpha; P48426; PI5P4Kalpha enzyme, ADP-Glo luminescence, 60 min; active compounds read low; max response, %; 330,000 tested, 1.2% active; AID 652105; active = max response of -50% or lower; inconclusive = between -30% and -50%; inactive = -30% or higher; also: value at the top dose of about 77 µM; % is scaled to controls: 0 for no effect and ±100 for the full control effect
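Human PI5P4Kalpha with substrate in 0.038 M HEPES pH 7.4, 0.28 mM EGTA, 0.1% CHAPS, 5% DMSO; reaction started with 5 microM ATP (final), 60 min at room temperature. ADP formed read by ADP-Glo luminescence.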
HP1b binding inh: inhibitors of HP1-beta chromodomain binding to methylated histone tails; P83916; AlphaScreen HP1-beta / biotin-H3K9me3 peptide binding; Potency, µM (top dose mostly 114 µM), without a hit: at the top dose activity change, negative = inhibition, hits mostly inhibitors; 390,000 tested, 0.56% active; also: potency is read from the fitted curve at half-maximal effect; nearly all actives have a fitted effect of over 70% in size
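HP1-beta protein (50 nM final) preincubated 30 min at room temperature with biotinylated H3(1-18)K9me3 peptide (50 nM) in PBS pH 7.4, 0.01% Tween-20, then compound added for 30 min. AlphaScreen streptavidin donor/nickel chelate acceptor beads (10 ug/mL final), 30 min dark, luminescence read.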
JMJD2E inh: JMJD2E (human) inhibition; Potency, µM (top dose mostly 57.1 µM), for inactives: at the highest dose activity change, negative = inhibition, actives largely listed as inhibitors; B2RXH2; 230,000 tested, 1.6% active; JMJD2E catalytic domain, FDH-coupled NADH fluorescence (FDH is formaldehyde dehydrogenase); active = well fitted inhibition curve with a large enough effect, not every such curve was filed as active; inconclusive = small, poorly fitted or top-dose-only effect, or another doubt; inactive = no such curve, though single readings can be large or run the other way;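 also: potency is read from the fitted curve at half-maximal effect; 0% = wells with enzyme and -100% = buffer wells without enzyme; nearly all actives have a fitted effect of over 50% in size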
L3MBTL1 block: L3MBTL1 (human) inhibition. Q9Y468. AlphaScreen L3MBTL1–H3K9me1 peptide binding. Potency, µM (series often up to 57.1 µM), without a hit: top-dose activity, negative = inhibition, usual class: inhibitors. 230,000 tested, 0.66% active. AID 485360; also: potency is read from the fitted curve at half-maximal effect; % is scaled to controls: 0 for no effect and ±100 for the full control effect; nearly all actives have a fitted effect of over 60% in size
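First, the protein-peptide complex forms for 30 min at room temperature (L3MBTL1 50 nM, biotinylated H3K9me1 peptide 75 nM). Next, compounds are pin-transferred and incubated 30 min. Finally, AlphaScreen beads are added and read after 30 min.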
BAZ2B inh: BAZ2B (human) inhibition; AlphaScreen BAZ2B-H3K14Ac peptide displacement; Potency, µM (top dose mostly 114 µM), inactives show top-dose activity change, negative = inhibition, hits mostly inhibitors; 360,000 tested, 4.4% active; AID 504333; also: potency is read from the fitted curve at half-maximal effect; % is scaled to controls: 0 for no effect and ±100 for the full control effect; nearly all actives have a fitted effect of over 60% in size
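In this displacement format the biotinylated H3(5-23) peptide acetylated at Lys14 serves as ligand at 50 nM, with BAZ2B at 50 nM in PBS pH 7.4 containing 0.01% Tween-20. Donor and acceptor beads are 10 ug/mL final.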
Numbers without * were called inactive; ? = inconclusive; . = no result shown; ! = not confirmed by another sample; [ ] = another dose, or the depositor's remark. Unless noted, calls follow the shape of the dose curve; as a rule, active = well fitted inhibition curve with a large enough effect; inconclusive = small, poorly fitted or top-dose-only effect; inactive = no such curve, though single readings can be large or run the other way.

SMILES | JMJD2A Tudor inh | PI5P4K alpha inh | HP1b binding inh | JMJD2E inh | L3MBTL1 block | BAZ2B inh
CCNc1nc(NCC)n2c(SCC(=O)Nc3ccc(NC(C)=O)cc3)nnc2n1 | -25.3% | -1.4 | -0.2% | . | -39.6% | 50.1µM*
Cc1[nH]c2ccccc2c1C(=O)C(=O)NCCOc1ccccc1 | -11.7% | 4.5 | 10.9% | -3.7% | . | -24.9%
O=C(CSc1nnc(SCc2cccc3ccccc23)s1)N/N=C/c1c[nH]c2ccccc12 | -30.0% | -2.3 | 10.9% | -5.1% | -7.3% | -6.7%
Cc1c(O)c2c(=O)n(-c3ccccc3)c(-c3ccccc3)cc2oc1=O | -11.0% | -7.7 | 21.3% | 11.3% | -4.8% | 5.7%
CCN1/C(=C/C(C)=C/c2sc3ccccc3[n+]2CC)Sc2ccccc21 | 17.8µM* | -50.4*! | ? | -12.8% | . | 22.4µM*
Cc1cc(N2CCN(c3ccc(F)cc3)CC2)n2cnnc2n1 | -19.5% | . | 12.9% | . | . | -0.1%
O=C(CCc1ccccc1)NNC(=S)NC(=O)c1ccccc1 | 28.2µM* | . | -3.6% | 1.2% | -1.8% | 1.8%[57.1 µM]
Cc1cc(C)n2nc(SCc3cc(=O)oc4cc(O)ccc34)nc2n1 | . | . | . | ? | . | 50.1µM*
Cc1csc(Nc2ccccc2C(F)(F)F)n1 | 1.0% | 2.3 | 6.5% | -1.3% | 0.4% | ?
O=C(O)C(Cc1ccccc1)N1C(=O)/C(=C/c2cccc3ccccc23)SC1=S (configuration not stated) | . | . | . | -2.5% | -3.3% | 56.2µM*
O=[N+]([O-])c1ccc(-c2nc(Nc3ccc(O)cc3)c3ccccc3n2)cc1 | -11.6% | -6.7 | 19.0% | . | . | -4.2%
COc1ccccc1NCC(O)COc1ccc(C(C)(C)C)cc1 (configuration not stated) | 2.82µM* | 1.8 | 20µM* | ? | -10.3% | 22.4µM*
C/C(=N\Nc1ncc(Cl)cc1Cl)c1ccc(N2CCOCC2)cc1 | -1.5% | 5.4 | 21.1% | 2.2% | -13.1% | 50.1µM*
CCCCCCn1c(SCC#N)nc2ccccc2c1=O | 15.4%[57.1 µM] | . | 60.0%[57 µM] | . | . | .
O=C(CCNS(=O)(=O)c1ccc2c(c1)CCN2C(=O)C1CC1)Nc1ccc(F)cc1F | -8.1% | . | 28.8%[57 µM] | . | . | 2.7%
Brc1ccccc1/C=N/Nc1ccc2ccccc2n1 | -24.2% | 5.0 | 25.9% | -4.6% | 3.4% | -9.7%
COc1cccc(C(=O)NC2CC3CCCC(C2)N3CC(=O)Nc2ccccc2)c1 (configuration not stated) | -29.8%[57.1 µM] | -28.5 | 52.2% | ? | -15.1% | ?
C=C(CO)C1Cc2cc(C(C)=O)ccc2O1 (configuration not stated) | ? | -6.0 | -18.6% | -8.1% | . | 79.4µM*
Cc1ccc(-c2nonc2NC(=O)c2ccc(F)cc2)cc1C | -13.9% | . | 22.9% | . | . | -19.2%
CCN(CC)c1ccc(NC(=O)c2sc3nc(-c4ccccc4)cn3c2C)cc1 | 28.2µM* | . | -37.2%[57 µM] | . | . | 7.94µM*
Cc1cccc2cccnc12 | -11.7% | 1.5 | 74.8% | . | -4.8% | 12.9%
O=C(NC1CCCCCC1)C1CC(=O)N(c2ccc(Cl)cc2)C1 (configuration not stated) | -6.2% | -4.1 | 18.7% | . | . | -2.1%
CCN(CC)S(=O)(=O)c1cccc(C(=O)N/N=C/c2ccc(O)c(O)c2O)c1 | ? | -69.6* | ? | 7.94µM* | ? | 39.8µM*
O=C(COc1ccc(Cl)cc1)Nc1ccc(C(=O)O)cc1NC(=O)COc1ccc(Cl)cc1 | -21.2% | 6.6 | 20.7% | . | . | 50.1µM*
COc1ccccc1N1CCN(S(=O)(=O)c2cc(C(=O)Nc3ccc(Oc4ccccc4)cc3)ccc2F)CC1 | -21.7% | . | 42.6% | . | . | -1.5%
SMILES | JMJD2A Tudor inh | PI5P4K alpha inh | HP1b binding inh | JMJD2E inh | L3MBTL1 block | BAZ2B inh
CCOC(=O)c1c(N)n(-c2ccc(N)cc2)c2nc3ccccc3nc12 | -31.3% | -18.4 | 3.2% | 17.8µM* | -2.8% | -5.6%
N#Cc1c(Sc2ncc(C(F)(F)F)cc2Cl)nsc1C/C=N\OCc1c(F)cccc1Cl | ? | -14.0 | -23.1% | -5.6% | . | 39.8µM*
O=C(O)c1n[nH]c2c1CCCCC2 | ? | . | 3.4% | -22.9% | 10.4% | 50.1µM*
C/C=C(\C)C(=O)OC1CC(C)(C)C[C@H]2C3=CC[C@@H]4[C@@]5(C)CCC(O[C@@H]6O[C@@H](C(=O)O)[C@@H](O)C(O[C@@H]7OC[C@H](O)[C@@H](O)[C@@H]7O[C@@H]7OC(CO)C(O)[C@@H](O)[C@@H]7O)C6O[C@@H]6OC(CO)C(O)C(O)C6O)[C@@](C)(CO)[C@@H]5CC[C@]4(C)[C@]3(C)CC(O)[C@@]12CO (some centres not stated) | 79.4µM* | ? | 10.8% | . | -24.6% | .
Cc1ccc2[nH]c(=O)c3cc(C(=O)NC(C)C)sc3c2c1 | 31.6µM* | 7.4 | 35.6%[57 µM] | . | . | -16.8%
O=C(CCCCn1ccc(=O)[nH]c1=O)Nc1ccc(O)c(C(=O)O)c1 | -10.3% | -7.8 | 18.3%[57 µM] | . | . | .
O=C(O)C(c1ccccc1)N1C(=O)/C(=C\c2ccc(-c3ccccc3Cl)o2)SC1=S (configuration not stated) | 20µM* | ? | ? | . | . | 17.8µM*
Cc1c(Cl)cccc1NC(=O)CSc1nc(=O)n(CCN2CCOCC2)c2c1CCC2 | -2.3% | . | 10.3% | . | . | -1.6%
CCOc1ccc(CNC(=O)c2ccc3c(c2)c(C)c(C)n3C)cc1 | ? | . | -10.6% | . | . | 39.8µM*
CCC(C)[C@H](NC(=O)C1(c2ccccc2)CCN(C(=O)OC(C)(C)C)CC1)C(=O)N[C@@H](C(=O)O)c1ccccc1 (some centres not stated) | -12.2% | 1.2 | 29.1% | . | . | -0.5%
COc1cc(CCN2C(=O)N[C@@H](c3ccccc3)C(C(C)=O)=C2C)cc(OC)c1OC | . | . | . | 7.8% | . | .
